Compound activity from PubChem BioAssay.
This is a sample that favours compounds with a hit; in the whole collection about 2.6% have one here.
p53ts 32C kill: kills p53ts cells at the permissive temperature; H1299-p53A138V at 32C, ATP luminescence viability, 24 h; Potency, µM (doses to about 46.1 µM), for the others: top-dose activity change, negative = cytotoxicity, usual class: cytotoxic; 130,000 compounds, 0.93% hits; AID 924;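 further: 0% = DMSO and -100% = full killing by reference compound; nearly all actives have a fitted effect of over 55% in size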
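Viability by ATPlite luminescence after 24 h compound treatment (up to 46 uM) at the permissive 32C. Cells are H1299 carrying p53 A138V. Scale runs from DMSO basal to 100 uM tamoxifen as full kill; AC50 from Hill fits.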
FLuc inh: blocks Photinus pyralis firefly luciferase activity | P08659 | purified firefly luciferase, luminescence, 8 min | Potency, µM (doses to about 57.1 µM), for inactives: top-dose activity change, negative = inhibition, hits mostly inhibitors | 72,000 compounds, 2.2% hits | AID 411; further: nearly all actives have a fitted effect of over 40% in size
Target sequence (P08659 whole entry, looked up): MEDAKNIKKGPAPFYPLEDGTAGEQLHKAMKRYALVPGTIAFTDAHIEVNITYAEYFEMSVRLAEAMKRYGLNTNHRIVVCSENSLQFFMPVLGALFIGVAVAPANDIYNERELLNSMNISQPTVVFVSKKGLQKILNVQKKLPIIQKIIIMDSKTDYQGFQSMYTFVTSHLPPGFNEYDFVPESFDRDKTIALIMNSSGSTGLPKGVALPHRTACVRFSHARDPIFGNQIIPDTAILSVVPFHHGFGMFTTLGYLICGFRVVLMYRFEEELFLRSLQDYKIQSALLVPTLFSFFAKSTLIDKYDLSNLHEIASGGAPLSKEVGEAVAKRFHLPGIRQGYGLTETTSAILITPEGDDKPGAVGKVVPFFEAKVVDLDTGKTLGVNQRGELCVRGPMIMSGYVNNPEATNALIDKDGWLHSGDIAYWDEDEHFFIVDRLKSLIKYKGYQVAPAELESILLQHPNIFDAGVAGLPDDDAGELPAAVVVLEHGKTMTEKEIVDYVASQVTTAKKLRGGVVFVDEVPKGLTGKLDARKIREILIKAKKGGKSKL
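Inhibition of light generation by firefly luciferase from ATP and luciferin was profiled with concentration-response curves per sample, ATP held at 10 uM within the enzyme's linear range. Plates were read by luminescence after an 8-minute ambient incubation.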
p53ts 39C tox: p53ts cell cytotoxicity, nonpermissive temperature; H1299-p53A138V viability at 39C, ATP luminescence, 24 h; Potency, µM (series often up to 46.1 µM), without a hit: at the highest dose activity change, negative = cell killing, hits mostly cytotoxic; 130,000 compounds, 1.5% hits; further: nearly all actives have a fitted effect of over 55% in size
Numbers without * were called inactive; ! = not confirmed by another sample. The call rests on the fitted dose curve; in most records, active means well fitted curve in the direction sought with a large enough effect; inconclusive means small, poorly fitted or top-dose-only effect, or another doubt; inactive means no such curve, though single readings can be large; an effect the other way counts as inactive or inconclusive. Unless noted, on the % scale 0 is the no-effect control and ±100 the full control effect; potency means the concentration at half of the fitted maximal effect.

`Cc1ccccc1NC(=O)CSc1nc2ccccc2c2nc(CCn3c(C)nc4ccccc43)nn12` gave p53ts 32C kill 3% and p53ts 39C tox -21%.
`Cc1ccc(C)c(CN2C(=O)C3(c4ccccc42)N(c2ccc(Cl)cc2)C(=O)CS3(=O)=O)c1` (centres undefined) gave p53ts 32C kill 12% and p53ts 39C tox 5%.
CC(C)c1ccc(Nc2ncnc3c2c(-c2ccccc2)cn3-c2ccccc2)cc1 was read as p53ts 32C kill 5% and p53ts 39C tox -26%.
`Cc1cccc(CSc2ncc(Cl)c(C(=O)Nc3nnc(C)s3)n2)c1` gave p53ts 32C kill 2% and p53ts 39C tox -16%.
For CCCCCCCCCCCCC(=O)N1CCCC[C@H]1CNC(=O)[C@@H](N)CCCCN the results were p53ts 32C kill -7%, FLuc inh 2% and p53ts 39C tox 32µM*.
COc1ccc(OC)c(NC(=O)CCCOc2cc(=O)n(C)c3ccccc23)c1 was read as p53ts 32C kill 14% and p53ts 39C tox -13%.
O=C(c1cc(-c2ccc(Cl)c(Cl)c2)on1)N1CCCC1 was read as p53ts 32C kill -4%, FLuc inh -4% and p53ts 39C tox 4%.
Screening CCCCCCCCCCCCCCCC(=O)O[C@H](CC(=O)O)C[N+](C)(C)C returned p53ts 32C kill 13µM*, FLuc inh 0% and p53ts 39C tox inconclusive.
COc1cc(C=O)c([N+](=O)[O-])cc1OC was read as p53ts 32C kill -12% and p53ts 39C tox -20%.
Cc1ccc(OCC(=O)Nc2ccc3nc(SCC(=O)Nc4ccc(C)cc4C)sc3c2)cc1 was read as p53ts 32C kill -27% and p53ts 39C tox inconclusive.
`COc1ccc(OC)c(CNC(=O)c2cc(-c3ccc(Cl)s3)nc3ccccc23)c1` gave p53ts 32C kill 2% and p53ts 39C tox -7%.
For O=C(NCCCCN1CCCC1)c1ccc(Cc2nc3ccccc3[nH]2)cc1 the results were p53ts 32C kill 0% and p53ts 39C tox 5%.
For Fc1ccc(Cc2cn3cc(-c4ccc(F)cc4)nc3s2)cc1 the results were p53ts 32C kill inconclusive and p53ts 39C tox 7.9µM*.
Screening Oc1ccc(-c2nc(-c3ccc(F)cc3)c(-c3ccncc3)[nH]2)cc1 returned p53ts 32C kill 13%, FLuc inh 1.3µM*! and p53ts 39C tox -2%.
COc1ccc2nc(NC(=O)c3nc(S(=O)(=O)Cc4ccccc4F)ncc3Cl)sc2c1 was read as p53ts 32C kill inconclusive and p53ts 39C tox 4µM*.
O=C(Nc1cccc(C(F)(F)F)c1)C1CCCN(S(=O)(=O)c2cccc3nonc23)C1 (centres undefined) was read as p53ts 32C kill -12% and p53ts 39C tox inconclusive.
O=C(Nc1cccc(O)c1)c1noc2c1CCc1ccccc1-2 was read as p53ts 32C kill 4µM* and p53ts 39C tox 2.5µM*.
O=C(Nc1nccs1)c1ccc(COc2ccc(F)cc2)o1 was read as p53ts 32C kill -1%, FLuc inh -7% and p53ts 39C tox 3%.
For Cn1c(=O)c2c(nc(NCc3ccccc3)n2Cc2ccccc2)n(C)c1=O the results were p53ts 32C kill -13% and p53ts 39C tox -4%.
Screening COc1ccc(/C=C/C(=O)c2cccs2)c(OC)c1 returned p53ts 32C kill 16µM* and p53ts 39C tox 5µM*.
`O=C(Nc1ccc2oc(-c3cccc4c(Br)cccc34)nc2c1)c1cccc(Cl)c1` gave p53ts 32C kill 1% and p53ts 39C tox 0%.
Screening Clc1cccc(C=NC=Nc2cccc(Cl)c2)c1 returned p53ts 32C kill -5%, FLuc inh 2µM* and p53ts 39C tox -13%.
`Fc1ccc(-c2cn3cc(Cc4ccccc4Cl)sc3n2)cc1` gave p53ts 32C kill 7.9µM* and p53ts 39C tox 5µM*.
COc1ccccc1CC(=O)NCc1ccc2c(c1)OCO2 was read as p53ts 32C kill 3%, FLuc inh -3% and p53ts 39C tox -12%.
Screening Clc1cccc2sc(N3CCCC3)nc12 returned p53ts 32C kill -10%, FLuc inh 0% and p53ts 39C tox -14%.
For COc1ccc(-c2nc(-c3ccc(NC(=O)c4ccncc4)cc3)no2)cc1OC the results were p53ts 32C kill -5%, FLuc inh 1% and p53ts 39C tox -15%.
